From PubChem
Wnt act – Wnt/beta-catenin pathway activators, primary screen, cell-based, plate reader, single point; Wnt/beta-catenin reporter cell assay, activator; activation, % at 9.35 µM; 1.2% of 300,000 active; AID 743398, 2014; in the data active = activation above about 30%, passing the limit was not always enough; inconclusive = no clear call, values can overlap the other calls;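 also: 0% = neutral control wells and 100% = positive control wells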
EWS-Fli block – EWS/Fli-driven NR0B1 reporter inhibitors, primary screen, A673 cells, NR0B1 luciferase, luminescence, MLPCN library. 0.67% of 350,000 active. inhibition, % at 12.6 µM. AID 651661, 2012. viability-normalised;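 active = mean inhibition of at least 50% after viability correction, with every replicate also passing that limit; inconclusive = mean reaches 50% but only one of two replicates passes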;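 also: firefly luciferase signal divided by Alamar Blue viability fluorescence both relative to DMSO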
esBAF inh – Bmi1 luciferase reporter increase in mESCs, primary screen, esBAF inhibitor project, mouse ES cells, Bmi1 luciferase knock-in, single point | 24 h; 100% = twice the neutral-well signal | reporter increase, % at 12.5 µM | 2% of 350,000 active; in the data active = activation above about 40%; inconclusive = no clear call, values can overlap the other calls;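 also: 0% = median of the plate's neutral control wells and 100% = double that signal; a rise in the Bmi1 reporter signal indicates esBAF inhibition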
MITF act – activators of MITF-driven TRPM1 promoter reporter, primary screen, cell-based, SK-MEL-5, luciferase, single point. SK-MEL-5 TRPM1-promoter luciferase, 24 h; % of positive control, neutral wells = 0. activation, % at 12.5 µM. 0.75% of 300,000 active. AID 588334, 2011;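 active = mean activation of at least 80% with every replicate also reaching 80%; inconclusive = mean reaches 80% but some replicate falls short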;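 also: 0% = neutral control wells and 100% = parthenolide positive control wells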
PAX8 inh HTS – inhibitors of PAX8-driven TPO luciferase reporter, primary screen, RMG-I cells, single concentration; inhibition, % at 12.6 µM; SteadyGlo, 24 h; 1.2% of 360,000 active;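 active = mean replicate inhibition at least 60% with every replicate also reaching 60%; inconclusive = only one of the two criteria is met; inactive = mean below 60% and not all replicates reaching 60%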;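 also: luciferase light reporting Pax8 driven TPO promoter activity; plate controls were median of neutral control wells for no effect and mitoxantrone controls for full effect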
TRPM1 prom inh – inhibitors of MITF-dependent TRPM1 promoter reporter, primary screen, cell-based, SK-MEL-5, single point, luciferase; SK-MEL-5 TRPM1 promoter luciferase, 24 h; inhibition, % at 12.5 µM; 0.83% of 330,000 active;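 active = mean inhibition across replicates of 60% or more, whatever share of single replicates reaches that level; inconclusive = some that reach 60%, reason not given; inactive = mean inhibition across replicates below 60%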
Active calls of the source: *. Hits are enriched below; roughly 4% of the tested compounds scored in any of these assays.

What do the screens show for `CC(=O)c1ccc2c(c1)N(Cc1ccccc1Cl)C(=O)C(C)S2` (stereo unspecified)?
Wnt act: -1; EWS-Fli block: -4; esBAF inh: 3; PAX8 inh HTS: 4

How did Cc1ccccc1S(=O)(=O)Oc1ccc2ccc(O)cc2c1 do in these assays?
Wnt act: 9; EWS-Fli block: -112; esBAF inh: 74*; PAX8 inh HTS: -77; TRPM1 prom inh: -85

Results for COC(=O)CN1C(=S)N(c2ccc(Cl)cc2)C(=O)C1CC(=O)Nc1ccccc1 (stereo unspecified) ?
Wnt act: -1; EWS-Fli block: 4; MITF act: -5; PAX8 inh HTS: 14; TRPM1 prom inh: 7

What do the screens show for `Cc1noc(C)c1S(=O)(=O)Nc1ccc2c(c1)C(=O)N([C@@H](C)CO)C[C@H](C)[C@@H](CN(C)S(=O)(=O)c1cccs1)OCCCC[C@@H](C)O2`?
EWS-Fli block: 8; esBAF inh: -1; PAX8 inh HTS: -11

Results for COc1ccc(-c2cn[nH]c2-c2ccc(OCc3ccc(F)cc3)cc2O)cc1OC ?
Wnt act: -3; EWS-Fli block: 10; MITF act: -25; PAX8 inh HTS: 25; TRPM1 prom inh: 22

Results for C[C@H]1CCCCO[C@H](CN(C)S(=O)(=O)c2ccc(F)cc2)[C@@H](C)CN([C@@H](C)CO)C(=O)c2cc(NS(=O)(=O)c3ccc(Cl)cc3)ccc2O1 ?
EWS-Fli block: 7; esBAF inh: 2; PAX8 inh HTS: 89*

How did COc1ccc(N(C(=O)Cc2cccs2)C(C(=O)NC2CCCC2)c2ccncc2)cc1 (stereo unspecified) do in these assays?
Wnt act: 4; EWS-Fli block: 4; esBAF inh: 16; MITF act: 23; PAX8 inh HTS: 21; TRPM1 prom inh: -23

How did CCn1c(CNC(C)=O)nnc1SCC(=O)c1ccc(Br)cc1 do in these assays?
esBAF inh: -3; MITF act: -9; TRPM1 prom inh: 8

How did COc1ccc(Oc2nccc(-c3ccccc3)c2C#N)cc1 do in these assays?
esBAF inh: 55*; MITF act: 65; TRPM1 prom inh: -71

What do the screens show for `CCCCOc1ccc(C(=O)Nc2ccncc2)cc1`?
MITF act: 16; TRPM1 prom inh: -17

What do the screens show for `COc1ccc(-c2cn(CC[C@H]3CC[C@@H](NC(=O)Nc4ccc(F)cc4)[C@H](CO)O3)nn2)cc1`?
EWS-Fli block: -7; PAX8 inh HTS: -40

What do the screens show for `O=C(Nc1cccc(-c2ccc(N3CCOCC3)nn2)c1)c1ccc(F)cc1F`?
Wnt act: 19; EWS-Fli block: -94; MITF act: inconclusive; PAX8 inh HTS: -174; TRPM1 prom inh: -84

How did C[C@@H]1CCCCO[C@@H](CN(C)C(=O)Cc2ccccc2)[C@@H](C)CN([C@H](C)CO)C(=O)c2cc(NC(=O)CCCCCC(=O)Nc3ccccc3N)ccc2O1 do in these assays?
EWS-Fli block: 2; esBAF inh: 3

How did CC(=O)c1sc(N/N=C/c2cccc(O)c2)nc1C do in these assays?
Wnt act: 17; EWS-Fli block: -85; esBAF inh: 63*; MITF act: 93*; PAX8 inh HTS: -152; TRPM1 prom inh: -91

What do the screens show for `C[C@@H]1CN([C@@H](C)CO)C(=O)c2cc(NC(=O)c3ccccc3)ccc2O[C@@H](C)CCCCO[C@@H]1CN(C)S(=O)(=O)c1cccs1`?
EWS-Fli block: 2; esBAF inh: 0; PAX8 inh HTS: -12

Results for Cc1nc2cc(NC(=O)N3CCC(c4ccccc4)C3)ccc2n1C (stereo unspecified) ?
Wnt act: 6; EWS-Fli block: -73; esBAF inh: 54*; MITF act: 41; TRPM1 prom inh: -28

What do the screens show for `Clc1ccc(OCCSc2ncccn2)cc1`?
MITF act: 100*; TRPM1 prom inh: -98

How did COc1cc(-c2noc(C)c2C#Cc2ccccn2)cc(OC)c1OC do in these assays?
Wnt act: -15; EWS-Fli block: 54*; esBAF inh: -11; MITF act: -21; PAX8 inh HTS: 29; TRPM1 prom inh: 21

What do the screens show for `O=C(N/N=C\c1c(O)ccc2ccccc12)c1ccc(S(=O)(=O)N2CCCCC2)cc1`?
MITF act: -75; PAX8 inh HTS: 19; TRPM1 prom inh: 76*

Results for C[C@H]1CCCCO[C@@H](CN(C)Cc2ccc(C(=O)O)cc2)[C@@H](C)CN([C@@H](C)CO)C(=O)c2cc(NC(=O)Nc3ccc(C(F)(F)F)cc3)ccc2O1 ?
EWS-Fli block: -12; esBAF inh: 1; PAX8 inh HTS: 3

How did C[C@@H]1CCCCO[C@@H](CN(C)C(=O)Nc2ccc(C(F)(F)F)cc2)[C@H](C)CN([C@H](C)CO)C(=O)c2cc(NS(=O)(=O)c3ccccc3)ccc2O1 do in these assays?
EWS-Fli block: 23; esBAF inh: 14; PAX8 inh HTS: 84*

What do the screens show for `N#C/C(C(=O)NCc1ccccc1)=C1/N=C(NC(=O)c2ccco2)c2ccccc21`?
Wnt act: -4; EWS-Fli block: -38; esBAF inh: 47*; MITF act: 38; PAX8 inh HTS: -109; TRPM1 prom inh: -35

What do the screens show for `C/C=C/c1ccccc1[C@H]1[C@@H](C#N)N(C(=O)NC2CCCCC2)[C@H]1CO`?
EWS-Fli block: 3

How did O=C(CSc1cn(CCNC(=O)c2ccccc2)c2ccccc12)NCC1CCCO1 (stereo unspecified) do in these assays?
Wnt act: -2; EWS-Fli block: -6; MITF act: -8; PAX8 inh HTS: 2; TRPM1 prom inh: 11

Results for CCS(=O)(=O)NCC[C@H]1CC[C@H](NC(=O)C2CCCC2)[C@@H](CO)O1 ?
EWS-Fli block: 10; esBAF inh: -1; PAX8 inh HTS: 2

Results for COc1ccc2ccccc2c1/C=N/Nc1cccc(C(=O)O)c1 ?
Wnt act: 7; EWS-Fli block: -101; esBAF inh: 66*; MITF act: 93*; PAX8 inh HTS: -43; TRPM1 prom inh: -88

Results for COc1ccc(C(=O)/C=C(\C)Nc2ccc3c(c2)OCO3)cc1 ?
Wnt act: inconclusive; esBAF inh: 62*; PAX8 inh HTS: -151; TRPM1 prom inh: -58

How did O=C(COC(=O)/C=C/c1ccc2c(c1)OCO2)Nc1ccccc1 do in these assays?
Wnt act: 1; EWS-Fli block: -20; MITF act: 19; PAX8 inh HTS: -11; TRPM1 prom inh: -21

What do the screens show for `C/C=C/c1cnc2c(c1)C(=O)N([C@H](C)CO)C[C@@H](C)[C@@H](CN(C)C(=O)Nc1ccc(OC)cc1)O2`?
EWS-Fli block: -1; esBAF inh: 2
